Assay [1] is described as follows: qHTS assay to identify small molecule agonists of H2AX (AID 1224845; active means well fitted activation curve with a large enough effect in the signal ratio in the repeat runs, not every such curve was filed as active; the % refers to the signal ratio). The method in brief: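 Wild-type CHO-K1 cells, plated overnight, exposed 3hr at 37C to 15 concentrations (0.76% DMSO final). Lysed, then HTRF anti-pH2AX (S139) cryptate and anti-H2AX-d2 antibodies, 24 hr room temperature; 665/620 nm emission read.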
(In qHTS, concentration-response curves come from the screen itself.)

The nature of assay [2]: qHTS assay to identify small molecule agonists of the hypoxia (HIF-1) signaling pathway (AID 1224846; active means well fitted activation curve with a large enough effect in the signal ratio in the repeat runs, not every such curve was filed as active; the % refers to the signal ratio). The method in brief: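 Reporter induction in HRE-bla ME-180 cells is taken as agonism: cells sit 5 hrs after plating, receive compounds or DMSO only, incubate 17 hrs at 37C under 5% CO2, and are loaded with CCF4-AM for beta-lactamase FRET measurement.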
A short description of assay [3]: qHTS assay to identify small molecule agonists of H2AX - cell viability counter screen (AID 1224847; calls by dose curve; further: top concentration of the series differs between compounds; nearly all actives have a fitted effect of over 30% in size). The essentials: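 Compounds tested at 15 concentrations were incubated 3 hr at 37C with wild-type CHO-K1 cells; cellular ATP-based luminescence (CellTiter-Glo) indicated viability.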
Assay [4] can be described thus: qHTS assay to identify small molecule antagonists of the estrogen related receptor (ERR) signaling pathway from Tox21 library (AID 1224848). Further: nearly all actives have a fitted effect of over 50% in size. Further: potency means the concentration at half of the fitted maximal effect. The essentials:
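Compounds dissolved in DMSO are pin-transferred onto ERR reporter cells (2,000 per well) that have settled for 6 h at 37 C. Plates then incubate 18 h at 37 C before ONE-Glo luciferase reagent and a luminescence read 30 min later.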

Assay [5] in a line: qHTS assay to identify small molecule agonists of the estrogen related receptor (ERR) signaling pathway from Tox21 library (AID 1224849; calls by dose curve; further: nearly all actives have a fitted effect of over 15% in size). Particulars: ERR reporter cell line, ONE-Glo luciferase, 18 h. The method in brief: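 Tox21 compounds tested for ERR agonism in an NTP reporter cell line: 18 h treatment at 37 C, then ONE-Glo luminescence.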
The nature of assay [6]: qHTS RealTime-Glo MT Cell Viability Assay in HepG2 cells - 24 hour (AID 1224867). Further: nearly all actives have a fitted effect of over 50% in size. The essentials:
(§1)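 Tox21 10K library screened in qHTS format on HepG2 cells carrying RealTime-Glo reagents. Compounds were added after a 5 h preincubation, and the luminescent signal from continuous culture was measured repeatedly during 40 h treatment.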

A short description of assay [7]: qHTS RealTime-Glo MT Cell Viability Assay in HEK293 cells - 32 hour (AID 1224868). Further: nearly all actives have a fitted effect of over 50% in size. Further: potency means the concentration at half of the fitted maximal effect. The essentials:
(§2)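 Luminescence generated by NanoLuc from substrate produced by living HEK293 cells served as the viability signal. Each value reflects the reading at its stated time point during continuous 40 h compound exposure at 37 C.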

Assay [8] can be described thus: A CellTox Green Cytotoxicity Assay to monitor cytotoxicity in HEK293 cells - 0 hour (AID 1224869). Further: nearly all actives have a fitted effect of over 50% in size. The essentials: (§3)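 Tox21 screen in HEK293: membrane-impermeant cyanine dye fluoresces on binding dead-cell DNA; compound pinned 5 h post-seeding, plates held at 37 C, signal read repeatedly through 40 h.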
A short description of assay [9]: qHTS RealTime-Glo MT Cell Viability Assay in HepG2 cells - 40 hour (AID 1224870). Further: nearly all actives have a fitted effect of over 50% in size. The essentials:
(§4)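 HepG2 cells (600/well) mixed with RealTime-Glo MT reagent, settled 5 h at 37 C/5% CO2 before compound addition. Nonlytic NanoLuc luminescence from viable-cell prosubstrate reduction read repeatedly during 40 h treatment at 37 C.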

Assay [10] can be described thus: A CellTox Green Cytotoxicity Assay to monitor cytotoxicity in HEK293 cells - 40 hour (AID 1224871). Further: nearly all actives have a fitted effect of over 45% in size. Further: potency means the concentration at half of the fitted maximal effect. The essentials:
as §3

Assay [11] in a line: qHTS RealTime-Glo MT Cell Viability Assay in HepG2 cells - 8 hour (AID 1224873). Further: nearly all actives have a fitted effect of over 55% in size. The essentials:
as §4

A short description of assay [12]: qHTS RealTime-Glo MT Cell Viability Assay in HEK293 cells - 40 hour (AID 1224874). Further: nearly all actives have a fitted effect of over 50% in size. Further: potency means the concentration at half of the fitted maximal effect. The following applies: RealTime-Glo luminescence; max response: hits give low values. The method in brief:
(§5)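 HEK293 + NanoLuc + prosubstrate, 600 cells/well; 5 h, 37 C/5% CO2; compound 23 nL in DMSO by pintool; 37 C; luminescence read at 0, 8, 16, 24, 32 and 40 h time points.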

Assay [13] can be described thus: A CellTox Green Cytotoxicity Assay to monitor cytotoxicity in HepG2 cells - 16 hour (AID 1224876). Further: nearly all actives have a fitted effect of over 45% in size. The method in brief: (§6)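 Measurements at 0, 8, 16, 24, 32 and 40 h of treatment captured CellTox Green fluorescence in HepG2 cells that had been co-plated with reagent and preincubated 5 h at 37 C/5% CO2.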
A short description of assay [14]: qHTS RealTime-Glo MT Cell Viability Assay in HepG2 cells - 32 hour (AID 1224877). Further: nearly all actives have a fitted effect of over 55% in size. The method in brief:
as §1

Assay [15] can be described thus: A CellTox Green Cytotoxicity Assay to monitor cytotoxicity in HepG2 cells - 24 hour (AID 1224878). Further: nearly all actives have a fitted effect of over 45% in size. The essentials: as §6
The nature of assay [16]: A CellTox Green Cytotoxicity Assay to monitor cytotoxicity in HepG2 cells - 40 hour (AID 1224879). Further: nearly all actives have a fitted effect of over 40% in size. The method in brief:
as §6

Assay [17] can be described thus: qHTS RealTime-Glo MT Cell Viability Assay in HEK293 cells - 0 hour (AID 1224880). Further: top concentration of the series differs between compounds; nearly all actives have a fitted effect of over 45% in size. The method in brief:
as §5

A short description of assay [18]: A CellTox Green Cytotoxicity Assay to monitor cytotoxicity in HEK293 cells - 32 hour (AID 1224881). Further: nearly all actives have a fitted effect of over 40% in size. The essentials:
as §3

The nature of assay [19]: A CellTox Green Cytotoxicity Assay to monitor cytotoxicity in HEK293 cells - 24 hour (AID 1224875). Further: nearly all actives have a fitted effect of over 45% in size. The essentials: as §3
Assay [20] can be described thus: qHTS RealTime-Glo MT Cell Viability Assay in HEK293 cells - 16 hour (AID 1224872). Further: nearly all actives have a fitted effect of over 50% in size. Further: potency means the concentration at half of the fitted maximal effect. The essentials: as §2

Six compounds from PubChem BioAssay (Tox21) can be followed below.

SMILES strings stand for the structures. “And” between values parts separate entries of the source, which are not always exact repeats. Equal entries are not always repeated. Values without a mark were called inactive. Results filed as inconclusive are left out. The source made the active and inactive calls. Unless noted, the call rests on the fitted dose curve; in most records, active means well fitted curve in the direction sought with a large enough effect in the repeat runs; inconclusive means weak or mixed curves; inactive means no such curve, though single readings can be large; an effect the other way counts as inactive or inconclusive.
On the % scale 0 is the no-effect control and ±100 the full control effect.

As for `CC(C)(CO)CO`, the Potency entry in assay [1], in [3], in assay [4], in assay [6], in [7] and in assay [8] was “inactive” throughout. Further, the Potency entry in [9], in assay [10], in assay [11], in assay [13], in [14] and in [15] was “inactive” each time. Besides, the Potency result in assay [16], in assay [17] and in [18] was “inactive” throughout. Also, the outcome in assay [2] was inactive. For the same compound, the activity change, positive = activation in assay [5] (at 92.4 µM (top of the series)) is 2.96% and 5.63%. The max response in [12] was 3.9% and 0.954%.

With `CC(C=O)Cc1ccc(C(C)(C)C)cc1` (configuration not stated), the Potency result in assay [1], in assay [3], in [4], in assay [6], in [7] and in assay [8] was “inactive” each time. For the same compound, the Potency entry in [9], in [10], in assay [11], in assay [19], in assay [13] and in [14] was “inactive” throughout. For the same compound, the Potency result in assay [15], in assay [16], in [17] and in assay [18] was “inactive” each time. Besides, the outcome in [2] was inactive. In addition, in [5] (at 92.4 µM (top of the series)), the activity change, positive = activation was -5.89% and -7.2%. Besides, the max response in assay [12] was 0.145% and -7.53%.

As to `COCN(COC)c1nc(N(COC)COC)nc(N(COC)COC)n1`, the Potency result in assay [1], in [3], in assay [4], in assay [6], in [7] and in assay [8] was “inactive” throughout. Moreover, the Potency result in [9], in assay [10], in [20], in [19], in [13] and in assay [14] was “inactive” throughout. In addition, the Potency entry in assay [15], in assay [16], in [17] and in assay [18] was “inactive” throughout. Besides, in assay [2], the compound was called inactive. Also, the activity change, positive = activation in assay [5] (at 92.4 µM (top of the series)) was -2.4% and 4.33%. For the same compound, the max response in assay [12] is -2.02% and -0.0674%.

As to `CC(=O)OC(C)(C)C1CC=C(C)CC1` (configuration not stated), the Potency result in [1], in assay [3], in [4], in assay [6], in assay [7] and in assay [8] was “inactive” in each case. The Potency result in assay [9], in assay [10], in assay [20], in assay [11], in assay [13] and in assay [14] was “inactive” throughout. The Potency result in assay [15], in assay [16], in [17] and in assay [18] was “inactive” in each case. Moreover, in assay [2], the outcome was inactive. In addition, in assay [5] (at 92.4 µM (top of the series)), the activity change, positive = activation was 5.97% and -1.38%. Further, the max response in assay [12] was 3.8% and -15.5%.

Take `Nc1cccc(C(F)(F)F)c1`: the Potency entry in assay [1], in assay [3], in assay [4], in assay [6], in [7] and in assay [8] was “inactive” in each case. For the same compound, the Potency entry in assay [9], in assay [10], in [11], in assay [13], in assay [14] and in assay [15] was “inactive” throughout. Moreover, the Potency result in assay [16], in assay [17] and in [18] was “inactive” in each case. In addition, the call in assay [2] was inactive. The activity change, positive = activation in assay [5] (at 92.4 µM (top of the series)) is 2.57% and 2.05%. In assay [12], the max response is 3.13% and 0.276%.

Regarding `COc1ccc2cc3[n+](cc2c1OC)CCc1cc2c(cc1-3)OCO2`, the Potency result in assay [1], in [3], in [6], in assay [8], in [9] and in assay [19] was “inactive” throughout. The Potency result in assay [13], in [14], in assay [15], in assay [16] and in [17] was “inactive” throughout. The call in assay [2] was inactive. Also, the Potency was 976 nM (active) and 3.35 µM (active) in assay [4]; 4.93 µM (active) and 10.7 µM (active) in assay [7]; 22 µM (active) and 19 µM (active) in assay [10]; 4.4 µM (active) in [20]; 4.4 µM (active) and 9.52 µM (active) in assay [12]. Further, the activity change, positive = activation in [5] (at 42.5 µM (top of the series)) is -43.6%; in assay [5] (at 92.4 µM (top of the series)), -64.1%.
